Calls of active or inactive are those of the source. How the source made its calls: active means hit-call score of the fitted dose curve at least 0.9, where 1 is the maximum; inactive means score below 0.9.

In the experiment the target is Estrogen receptor (Homo sapiens) (UniProt P03372). As to the kind of experiment: OT_ERa_GFPERaERE_0480: Odyssey Thera (OT) 8-hour HeLa Transcription Induction Assay for Estrogen Receptor (AID 2283381). The method, then: OT_ERa_GFPERaERE_0480 is a cell-based, single-readout assay that uses HeLa, a human cervix cell line, with measurements taken at 8 hours after chemical dosing in a 384-well plate.OT_ERa_GFPERaERE_0480 is one of one assay component(s) measured or calculated from the OT_ERa_GFPERaERE_0480 assay. It is designed to make measurements of fluorescent protein induction, a form of inducible reporter, as detected with optical microscopy: fluorescence microscopy signals by Microscopy technology.Data from the assay component OT_ERa_GFPERaERE_0480 was analyzed into 1 assay endpoint. This assay endpoint, OT_ERa_EREGFP_0480, was analyzed in the positive analysis fitting direction relative to DMSO as the negative control and baseline of activity. Using a type of inducible reporter, measures of receptor for gain-of-signal activity can be used to understand the reporter gene at the pathway-level as they relate to the gene ESR1. Furthermore, this assay endpoint can be referred to as a primary readout, because the performed assay has only produced 1 assay endpoint. To generalize the intended target to other relatable targets, this assay endpoint is annotated to the nuclear receptor intended target family, where the subfamily is steroidal.
Chain of Estrogen receptor (Homo sapiens) (P03372 whole entry, looked up): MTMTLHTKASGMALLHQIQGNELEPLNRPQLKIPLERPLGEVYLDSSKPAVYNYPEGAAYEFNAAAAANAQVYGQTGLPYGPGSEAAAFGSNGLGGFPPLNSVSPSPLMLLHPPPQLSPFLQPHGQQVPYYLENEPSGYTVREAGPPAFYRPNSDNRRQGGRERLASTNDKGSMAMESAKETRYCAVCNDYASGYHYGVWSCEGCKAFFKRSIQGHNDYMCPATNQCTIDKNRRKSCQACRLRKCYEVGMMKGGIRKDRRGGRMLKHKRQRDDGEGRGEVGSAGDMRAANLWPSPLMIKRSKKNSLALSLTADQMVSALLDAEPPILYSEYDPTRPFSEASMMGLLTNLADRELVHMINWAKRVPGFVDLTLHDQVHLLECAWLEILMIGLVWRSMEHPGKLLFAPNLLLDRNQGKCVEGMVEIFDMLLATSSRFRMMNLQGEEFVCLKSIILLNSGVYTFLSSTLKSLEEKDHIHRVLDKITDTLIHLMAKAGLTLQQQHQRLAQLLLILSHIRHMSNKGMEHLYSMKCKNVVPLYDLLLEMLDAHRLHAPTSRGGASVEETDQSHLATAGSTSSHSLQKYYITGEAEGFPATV
All assay endpoints are quantified using high content image analysis algorithms.
With `O=C(O)c1c(Cl)ccc2cc(Cl)cnc12`, the molecule was classed as inactive.

`N#Cc1c(Cl)cccc1Cl`: the molecule was called inactive.

On to `Cc1nc(N(C)C)nc(OC(=O)N(C)C)c1C`, for which the result was inactive.

With `Cc1ccc(N=CN(C)C=Nc2ccc(C)cc2C)c(C)c1`, the result was inactive.

Regarding `N#CN=C1SCCN1Cc1ccc(Cl)nc1`, the call was inactive.

As for `CS(=O)(=O)c1ccc(C(=O)C2C(=O)CCCC2=O)c([N+](=O)[O-])c1`, the call was inactive.

`COC(=O)NC(=S)Nc1ccccc1NC(=S)NC(=O)OC`: the result was inactive.

Regarding `CO/N=C(/C1=NOCCO1)c1ccccc1Oc1ncnc(Oc2ccccc2Cl)c1F`, the molecule was called inactive.

For `CCCCC(C#N)(Cn1cncn1)c1ccc(Cl)cc1` (stereo not given), the molecule was classed as inactive.

On to `CCOc1nc(C(Cl)(Cl)Cl)ns1`, for which the result was inactive.

Consider `Cc1c(COC(=O)[C@@H]2[C@H](/C=C(\Cl)C(F)(F)F)C2(C)C)cccc1-c1ccccc1`, for which the outcome was inactive.

On to `N#Cc1c[nH]cc1-c1cccc2c1OC(F)(F)O2`, for which the molecule was called inactive.

As to `CCCN(CC)CC1COC2(CCC(C(C)(C)C)CC2)O1` (stereo not given), the result was inactive.

As to `O=c1n(Cl)c(=O)n(Cl)c(=O)n1Cl`, the molecule was called inactive.

With `COCC(=O)N(c1c(C)cccc1C)C(C)C(=O)OC` (stereo not given), the call was inactive.

Turning to `CCOc1nc(F)cc2nc(S(=O)(=O)Nc3c(Cl)cccc3Cl)nn12`, the result was inactive.

With `O=C(Nc1ccccc1-c1ccc(Cl)cc1)c1cccnc1Cl`, the molecule was called inactive.

On to `CCOP(=S)(OCC)Oc1nc(Cl)n(C(C)C)n1`, for which the molecule was called inactive.

With `C=CCOC(=O)C(C)(C)OC(=O)c1cc(-n2c(=O)cc(C(F)(F)F)n(C)c2=O)ccc1Cl`, the call was inactive.

Turning to `CCN(CC)C(=O)C(C)Oc1cccc2ccccc12` (stereo not given), the call was inactive.

In the case of `CN/C(=N\[N+](=O)[O-])NCc1cnc(Cl)s1`, the molecule was classed as inactive.

In the case of `CC1(C)C(C(=O)OC(C#N)c2cccc(Oc3ccccc3)c2)C1(C)C` (stereo not given), the result was inactive.

For the molecule `Cc1cc(C)nc(Nc2ccccc2)n1`, the outcome was inactive.

For the molecule `CSC(=O)c1c(C(F)F)nc(C(F)(F)F)c(C(=O)SC)c1CC(C)C`, the outcome was inactive.

For the molecule `Nc1c(Cl)c(Cl)nc(C(=O)O)c1Cl`, the outcome was inactive.

Turning to `CC1(C)CON(Cc2ccccc2Cl)C1=O`, the call was inactive.

As to `O=C1C2CC=CCC2C(=O)N1SC(Cl)(Cl)Cl` (stereo not given), the call was inactive.

Turning to `CCOP(=O)(OCC)Oc1nc(Cl)c(Cl)cc1Cl`, the molecule was called inactive.

On to `COC(=O)N(C(=O)N1CO[C@@]2(C(=O)OC)Cc3cc(Cl)ccc3C2=N1)c1ccc(OC(F)(F)F)cc1`, for which the molecule was classed as inactive.

As to `COP(=O)(OC)O/C(C)=C/C(=O)N(C)C`, the outcome was inactive.

For `Cn1c(-c2ccccc2)cc(-c2ccccc2)[n+]1C`, the outcome was inactive.

As to `CS(=O)(=O)c1cc(C(F)(F)F)ccc1C(=O)c1cnoc1C1CC1`, the call was inactive.

Regarding `CC(C)=CC1C(C(=O)OCc2coc(Cc3ccccc3)c2)C1(C)C` (stereo not given), the call was inactive.

Consider `CCNC(=O)NC(=O)C(C#N)=NOC`, for which the result was inactive.

On to `CC1(C)CCC(=Cc2ccc(Cl)cc2)C1(O)Cn1cncn1` (stereo not given), for which the outcome was inactive.

With `O=P(O)(O)CCCl`, the outcome was inactive.

With `Clc1nc(Cl)nc(Nc2ccccc2Cl)n1`, the molecule was called inactive.

Consider `CC(C)N1C(=O)c2ccccc2NS1(=O)=O`, for which the call was inactive.

For the molecule `CCOC(=O)C(C)OC(=O)c1cc(Oc2ccc(C(F)(F)F)cc2Cl)ccc1[N+](=O)[O-]` (stereo not given), the molecule was called inactive.

With `CCOc1cc(C(C)(C)C)ccc1C1COC(c2c(F)cccc2F)=N1` (stereo not given), the result was inactive.

The record behind these values is PubChem BioAssay (EPA / NIEHS).
